High-throughput results as filed in PubChem.
TEAD-YAP inh: TEAD-YAP interaction inhibition, primary screen, TEAD-YAP interaction inhibitor project, luminescence, HEK-TIYL cells | inhibition, % at 9.12 µM | AID 1259422, 2018 | TEAD-Gal4/YAP UAS-luciferase luminescence | actives 1.4% (n = 640,000); in the data active means inhibition above about 32%
FBW7 activator: FBW7 E3 ligase activators, primary screen, biochemical, AlphaScreen, human; AlphaScreen FBW7–phospho-cyclin E peptide binding, activator screen; normalized activity (activation), % at 26.1 µM; AID 1259310, 2017; actives 0.13% (n = 650,000); in the data active means normalized activity above about 1.9%;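 further: purified mutant Fbw7 with reduced substrate affinity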
MITF primary: MITF inhibitors, primary screen, biochemical, AlphaScreen, human; actives 0.91% (n = 650,000); Microphthalmia-associated transcription factor (Homo sapiens), O75030; AlphaScreen MITF homodimerization, bead proximity signal; inhibition, % at 2.6 µM; AID 1259374, 2018; in the data active means inhibition above about 50%
GPR151 activ: activators of human GPR151, primary screen, cell-based, PathHunter beta-arrestin, luminescence. G-protein coupled receptor 151 (Homo sapiens), Q8TDV0. PathHunter beta-arrestin GPR151 cells. activation, % at 11.2 µM. actives 1% (n = 650,000); in the data active means activation above about 4.9%
Target sequence (Q8TDV0 whole entry, looked up): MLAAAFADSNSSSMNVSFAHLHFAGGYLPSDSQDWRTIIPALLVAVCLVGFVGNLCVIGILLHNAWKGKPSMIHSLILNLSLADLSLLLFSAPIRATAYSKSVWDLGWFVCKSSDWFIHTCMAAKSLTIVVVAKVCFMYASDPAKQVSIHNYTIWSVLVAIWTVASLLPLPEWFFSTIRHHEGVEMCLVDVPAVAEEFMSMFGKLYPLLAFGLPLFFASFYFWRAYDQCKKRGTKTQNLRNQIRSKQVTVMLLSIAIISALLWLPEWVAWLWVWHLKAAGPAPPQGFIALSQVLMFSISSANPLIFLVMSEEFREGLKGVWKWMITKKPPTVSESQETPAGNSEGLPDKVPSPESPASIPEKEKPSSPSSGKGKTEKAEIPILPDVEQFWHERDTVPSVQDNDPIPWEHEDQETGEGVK
Of the large screens only hits and unclear results are named; the others gave an inactive call. Compounds with a hit are over-represented: about 3.5% of the library has one in this group of screens.

c1ccc(-n2cnc3c(NCc4nc5ccccc5[nH]4)nc(Nc4ccc5ncccc5c4)nc32)cc1	FBW7 activator 23
Oc1ccc(Nc2nc(-c3ccc(Cl)cc3)cs2)cc1	none (no result: TEAD-YAP inh, FBW7 activator)
COc1cc(NS(=O)(=O)c2ccccc2)c(OC)cc1Cl	none
Cc1cccc(Nc2nc3nonc3nc2N/N=C\c2cccs2)c1C	TEAD-YAP inh 78.7
COc1ccc(C(=O)c2ccc(Br)c([N+](=O)[O-])c2)cc1	TEAD-YAP inh 64
O=C(c1ccc2nc(-c3cccs3)c(-c3cccs3)nc2c1)N1CCOCC1	none
COc1ccc(CCNc2nc(NCc3cccnc3)ncc2C)cc1	TEAD-YAP inh 40.0
Clc1ccc(CCNc2ncnc3c2cnn3-c2ccc(Cl)cc2)cc1	none
COc1ccc(-c2cc(C(F)(F)F)n3ncc(C(=O)Nc4ccc(C(C)=O)cc4)c3n2)cc1OC	none
Oc1cccc(Nc2nc(-c3ccncc3)cs2)c1	none
COc1cc(C2Nc3ccc4ncccc4c3C3=C2C(=O)CCC3)ccc1OC(C)=O (centres undefined)	TEAD-YAP inh 52
C/C(=N/NC(=O)c1cc(O)cc(O)c1)c1ccco1	none
CC(=O)c1oc2ccc3c(C)cc(=O)oc3c2c1-c1ccccc1	none
COc1ccc(Nc2nnc(SCC(=O)NC(C)C3CC4CCC3C4)s2)cc1 (centres undefined)	none
CN=c1scc(-c2ccccc2Br)n1/N=C/c1ccc(O)cc1O	TEAD-YAP inh 96
CCCCc1ccc(NC(=S)NN2CCOCC2)cc1	none
c1ccc(-n2cnc3c(NCCN4CCOCC4)nc(Nc4ccccn4)nc32)cc1	TEAD-YAP inh 35.1
COc1cc(C(=O)/C=C/c2ccc(F)cc2)ccc1O	TEAD-YAP inh 66
CCOc1cc(C(=O)Nc2ccc(-c3ccn[nH]3)cc2)cc(OCC)c1OCC	TEAD-YAP inh 51
COc1ccc(NC(=O)c2ccc3c(=O)n(-c4ccc(F)c(Cl)c4)c(=S)[nH]c3c2)c(OC)c1	none
CCc1ccc(NC(=O)c2cc(S(=O)(=O)NC(C)C)ccc2F)cc1	none
O=[N+]([O-])c1ccc(NC(c2ccco2)c2ccc3cccnc3c2O)cc1 (centres undefined)	TEAD-YAP inh 70, MITF primary 58
CCN1CCN(CCCOc2cccc(C(C)C)c2)CC1	none
c1cc(-c2ccnc(Nc3ccc(-n4cnnc4)cc3)n2)cc(N2CCOCC2)c1	TEAD-YAP inh 44.6
Nc1cccc(-c2cc(NCc3cccc(C(F)(F)F)c3)nc(N)n2)c1	TEAD-YAP inh 44
OC[C@@H]1CCCN1c1ccnc2c(-c3ccc4ccccc4c3)cnn12	TEAD-YAP inh 60
Cc1cc(-n2c(SCC(=O)NCc3ccco3)nc3n[nH]c(C)c3c2=N)ccc1Cl	none
COC(=O)c1cc(S(=O)(=O)NCc2ccccc2Cl)c[nH]1	none
O=C(O)CCCN1C(=O)/C(=C/c2ccc(O)cc2)SC1=S	TEAD-YAP inh 75
O=C(c1ccc(CS(=O)c2ccccc2)o1)N1CCN(c2ccccc2)CC1 (centres undefined)	TEAD-YAP inh 42.0
O=C(O)CN1C(=O)/C(=C\c2ccc(O)cc2O)SC1=S	MITF primary 87
Cc1c(-c2ccc(-c3ccccc3)cc2)[n+](CC(=O)c2ccccc2)c2ccccn12	TEAD-YAP inh 56
CCC(=O)Nc1nc(C)c(-c2csc(Nc3ccc(NC(C)=O)cc3)n2)s1	TEAD-YAP inh 44
CN(CC(=O)Nc1cccc(C(F)(F)F)c1)S(=O)(=O)c1ccccc1	none
Cc1nc(C)n(-c2ccc(Nc3ncc(Br)c(-c4cnn(C)c4)n3)cc2)n1	TEAD-YAP inh 77
Clc1ccc(-n2ncc3c(N4CCN(c5ccc(Cl)c(Cl)c5)CC4)ncnc32)cc1	none
CCc1nc(SCc2ccc(Cl)cc2Cl)c(C#N)c2c1CCCC2	FBW7 activator 2.2
c1ccc(-n2cnc3c(NCc4nc5ccccc5[nH]4)nc(Nc4cccnc4)nc32)cc1	TEAD-YAP inh 73
Ic1ccc(-c2ncc3ccccn23)cc1	none
N#CC1=C(SCC(=O)Nc2ccc(Cl)c(Cl)c2)NC(=O)CC1c1cccs1 (centres undefined)	TEAD-YAP inh 59
COCCOC(=O)c1[nH]c2c(c1C)C(=O)CC(c1cccs1)C2 (centres undefined)	TEAD-YAP inh 48.9
CCCCc1ccc(-c2nc(Nc3ccc(OCc4ccccc4)cc3)c3ccccc3n2)cc1	TEAD-YAP inh 35
CCOC(=O)c1c(N)sc(C(=O)Nc2ccc(OC)cc2)c1C	TEAD-YAP inh 42
Cc1cccc(N2CCN(C(c3ccncc3)c3nnnn3C(C)(C)C)CC2)c1C (centres undefined)	TEAD-YAP inh 62
Cc1cc(NCc2ccccc2)nc(Nc2ccc(-n3ccnc3)cc2)n1	TEAD-YAP inh 35.5
O=C(NCCN1CCOCC1)c1cnc(NCc2ccc3c(c2)OCO3)s1	none
CCN(CC)CCCNC(=O)c1[nH]c(C)c(C(C)=O)c1C	none
O=C(CCC(=O)Nc1ccc2c(c1)OCCO2)Nc1ccc2c(c1)OCCO2	none
C/C(=N\NC(=O)c1ccc(C(=O)N/N=C(\C)c2ccc(F)cc2)cc1)c1ccc(F)cc1	none
CC(=O)Oc1ccc(C(=O)Nc2ccc3ccccc3c2)cc1	TEAD-YAP inh 35.5
CC1=C(C)/C(=N\S(=O)(=O)c2ccccc2)C=C(Cl)C1=O	none
CCOC(=O)C1CCN(C(=O)COCC(=O)N2CCC(C(=O)OCC)CC2)CC1	none
COc1cc(C(=O)/C=C/c2cccc(F)c2)ccc1O	TEAD-YAP inh 56
Cc1c(C(=O)NCCN(C)c2ccccc2)sc2ncnc(N3CCOCC3)c12	none
COc1cccc(-c2nc(CS(=O)(=O)CC(=O)Nc3cccc(Cl)c3C)c(C)o2)c1	none
Cc1cccc(N=C(NN)c2ccc3ccccc3n2)c1	TEAD-YAP inh 65.7
CCOc1cc(/C=c2\sc3nc4ccccc4n3c2=O)cc(Cl)c1O	none
CCN(CC)c1ccc(C2NC(=O)c3ccccc3N2)cc1 (centres undefined)	TEAD-YAP inh 79.2
O=C(CCl)Nc1cccc(C(F)(F)F)c1	TEAD-YAP inh 34
O=[N+]([O-])c1ccccc1CN1CCCCCC1	none
CCC(=O)Nc1ccc(Cl)c(NC(=O)COc2ccc(CC)cc2)c1	none
CC(/C=N/NS(=O)(=O)c1ccc(Br)cc1)=C\c1ccccc1	none
Cc1[nH]c2ccccc2c1C(=O)/C(C#N)=C/c1ccc(N(C)CCO)cc1	TEAD-YAP inh 38.3
CCOc1ccc2nc(NC(=O)NC(=O)C(F)(F)F)sc2c1	TEAD-YAP inh 63
CCCNC(=O)c1cnc(N2CCOCC2)s1	none
Cn1c(=O)cc(N2CCN(c3ccc(F)cc3)CC2)[nH]c1=O	none
CCCC(=O)NNC(=S)Nc1ccccc1	none
CN1CCN(Cc2cc([N+](=O)[O-])c3cccnc3c2O)CC1	MITF primary 76
